{"source": "PubChem BioAssay AID652208", "about": "(Broad Institute, 2013)", "note": "Results with a measured potency or affinity are listed apart. Active and inactive are the calls of the source.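 The calls were made as follows: active = Loss of cell signal with fitted half-effect dose at or below twice the top valid tested dose; inconclusive = Poor fit, or flat fit from -70 to -30 percent; inactive = Half-effect above limit, rising signal, or flat within 30 percent.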"}
{"experiment": "viability loss in HEK293T cells – cell-based, cherry-picks, cytotoxicity control for HIV Vif inhibitor project, dose response (AID 652208);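 also: 0% = median neutral control wells and -100% = median staurosporine control wells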", "details": "CellTiter-Glo luminescence, 24 h; series mostly up to 26 µM; activity change, negative = cytotoxicity: at the top concentration"}
{"smiles": "CCCCOc1ncnc2c1[nH]c1ccccc12", "activity change, negative = cytotoxicity": "-16.2% (inactive)"}
{"smiles": "CCN(CC)C(=O)c1sc2nc(-c3cccs3)cc(-c3cccs3)c2c1N", "activity change, negative = cytotoxicity": "-4.67% (inactive)"}
{"smiles": "Cc1cc(S(=O)(=O)N2CCOCC2)ccc1OCC(=O)NCCN1CCOCC1", "activity change, negative = cytotoxicity": "0.628% (inactive)"}
{"smiles": "N#CC(C(=O)NCCc1ccccc1)c1nc2ccccc2nc1N1CCOCC1", "note": "(configuration not stated)", "activity change, negative = cytotoxicity": "-10.5% (inactive)"}
{"smiles": "CCN1C(=O)c2cccc3c(S(=O)(=O)Nc4ccccc4O)ccc1c23", "activity change, negative = cytotoxicity": "5.31% (inactive)"}
{"smiles": "Cc1ccc(C(C)C)c(OCC#CCN2CCOCC2)c1", "activity change, negative = cytotoxicity": "2.59% (inactive)"}
{"smiles": "NS(=O)(=O)c1ccc(NC(=O)CCC(=O)N2CCOCC2)cc1", "activity change, negative = cytotoxicity": "3.75% (inactive)"}
{"smiles": "Cc1nnc2ccc(-c3cccc(NS(=O)(=O)c4ccccc4Cl)c3)nn12", "activity change, negative = cytotoxicity": "-5.54% (inactive)"}
{"smiles": "COc1ccc(CC(=O)OCC(=O)NCc2ccc(Cl)cc2)cc1", "activity change, negative = cytotoxicity": "-9.68% (inactive)"}
{"smiles": "COc1ccccc1C(=O)COC(=O)C1(C)CC1(Cl)Cl", "note": "(configuration not stated)", "activity change, negative = cytotoxicity": "-0.825% (inactive)"}
{"smiles": "O=S(=O)(Nc1nc2ccccc2nc1NCc1ccco1)c1ccc(Cl)cc1", "activity change, negative = cytotoxicity": "-17.6% (inactive)"}
{"smiles": "CN1CCc2c(sc(NC(=O)c3cc(Cl)sc3Cl)c2C(N)=O)C1", "activity change, negative = cytotoxicity": "-10.7% (inactive)"}
{"smiles": "CCN(CCCNC(=O)C1CCC(=O)N1Cc1ccc(C)cc1)c1cccc(C)c1", "note": "(configuration not stated)", "activity change, negative = cytotoxicity": "-8.75% (inactive)"}
{"smiles": "COc1ccc2nc3ccccc3nc2c1NC(=O)c1ccc(Cl)cc1", "activity change, negative = cytotoxicity": "1.12% (inactive)"}
{"smiles": "CCOC(=O)C1(Cc2cccc(OC)c2)CCN(CCO)CC1", "activity change, negative = cytotoxicity": "-13.8% (inactive)"}
{"smiles": "Cc1ccc(C(=O)COC(=O)c2cc(=O)[nH]c3ccccc23)cc1C", "activity change, negative = cytotoxicity": "0% (inactive)"}
{"smiles": "NS(=O)(=O)c1ccc(-c2ccc(/C=C3\\SC(=O)NC3=O)o2)cc1", "activity change, negative = cytotoxicity": "0.766% (inactive)"}
{"smiles": "CN(C)c1ccc(/C=C2\\SC(=O)N(CCc3nnc(N)s3)C2=O)cc1", "activity change, negative = cytotoxicity": "-1.54% (inactive)"}
{"smiles": "COc1ccc(-c2ccc3c(N)c(C(=O)c4ccc(OC)c(OC)c4)sc3n2)cc1", "activity change, negative = cytotoxicity": "-18.1% (inactive)"}
{"smiles": "COc1ccc(CNC(=O)Nc2cccs2)cc1OC", "activity change, negative = cytotoxicity": "-1.77% (inactive)"}
{"smiles": "COc1ccc(S(=O)(=O)N2c3cc(Cl)ccc3Oc3nc4ccccc4nc32)cc1", "activity change, negative = cytotoxicity": "-16% (inactive)"}
{"smiles": "O=C(c1cc(Cl)c(=O)n(Cc2ccccc2)c1)N1CCOCC1", "activity change, negative = cytotoxicity": "13.2% (inactive)"}
{"smiles": "O=C(c1cc(-c2ccccc2O)on1)N1CCCCCC1", "activity change, negative = cytotoxicity": "-3.85% (inactive)"}
{"smiles": "COc1ccc(C(=O)c2sc3nc(C)cc(-c4cccs4)c3c2N)cc1OC", "activity change, negative = cytotoxicity": "-23.2% (inactive)"}
{"smiles": "Cc1nnc2ccc(-c3cccc(NS(=O)(=O)c4cc(F)ccc4F)c3)nn12", "activity change, negative = cytotoxicity": "4.37% (inactive)"}
{"smiles": "CCCCn1c(-c2ccncc2)nc2c1c(=O)[nH]c(=O)n2CC(C)C", "activity change, negative = cytotoxicity": "-14.9% (inactive)"}
{"smiles": "COc1ccc(NC(=O)c2ccccc2NC(=O)CSc2ccc(C)cc2)cc1", "activity change, negative = cytotoxicity": "-13.9% (inactive)"}
{"smiles": "CC(C)CN(C(=O)COC(=O)CSc1ccccc1)c1c(N)n(Cc2ccccc2)c(=O)[nH]c1=O", "activity change, negative = cytotoxicity": "-0.439% (inactive)"}
{"smiles": "CCC(C)NC(=O)Cn1c(=O)n(-c2ccccc2)c(=O)c2ccc(C(=O)NCc3ccco3)cc21", "note": "(configuration not stated)", "activity change, negative = cytotoxicity": "-1.22% (inactive)"}
{"smiles": "COc1ccc(N=C2NC(=O)S/C2=C\\c2ccc(N(C)C)cc2)cc1", "activity change, negative = cytotoxicity": "-5.14% (inactive)"}
{"smiles": "COc1ccc(-c2nnc(SCC(=O)N3CCCc4ccccc43)o2)cc1OC", "activity change, negative = cytotoxicity": "-13.4% (inactive)"}
{"smiles": "Cc1nc(NC(=O)C(C)Oc2cccc(Cl)c2)sc1C(=O)N(C)C", "note": "(configuration not stated)", "activity change, negative = cytotoxicity": "-12.6% (inactive)"}
{"smiles": "CCn1c(SCc2nc3ccccc3c(=O)[nH]2)nc2ccccc2c1=O", "activity change, negative = cytotoxicity": "-8.27% (inactive)"}
{"smiles": "COc1cc(C2C3=C(COC3=O)Oc3cc4c(cc32)OCO4)cc(OC)c1O", "note": "(configuration not stated)", "activity change, negative = cytotoxicity": "-15.8% (inactive)"}
{"smiles": "C[C@@H]1CN([C@H](C)CO)C(=O)CCCn2cc(nn2)CO[C@H]1CN(C)C(=O)c1ccccc1", "activity change, negative = cytotoxicity": "9.43% (inactive)"}
{"smiles": "CCN(CC)C(=O)c1ccc(C(=O)c2c(C)cc(C)cc2C)cc1", "activity change, negative = cytotoxicity": "-14.2% (inactive)"}
{"smiles": "COc1ccc(-c2cc(C(F)(F)F)n3nc(C(=O)NCc4ccco4)c(Cl)c3n2)cc1", "activity change, negative = cytotoxicity": "-23.3% (inactive)"}
